Laboratory results as given in ChEMBL document CHEMBL3988442, “University of Dundee, Small-Polar-MMV Screening Library” (2021).
For some assays here: Potency and affinity values are given separately.

How the values were obtained:
Design in all cases: scale not given: direction of the effect not stated beside the values
[1] = biological target: Protein translocase subunit SecA (Escherichia coli (strain K12)) (UniProt P10408); experiment: Assay to Identify E. coli SecA ATPase Inhibitors; type: functional; details: 30 µM
Sequence of Protein translocase subunit SecA (Escherichia coli (strain K12)) (P10408 whole entry): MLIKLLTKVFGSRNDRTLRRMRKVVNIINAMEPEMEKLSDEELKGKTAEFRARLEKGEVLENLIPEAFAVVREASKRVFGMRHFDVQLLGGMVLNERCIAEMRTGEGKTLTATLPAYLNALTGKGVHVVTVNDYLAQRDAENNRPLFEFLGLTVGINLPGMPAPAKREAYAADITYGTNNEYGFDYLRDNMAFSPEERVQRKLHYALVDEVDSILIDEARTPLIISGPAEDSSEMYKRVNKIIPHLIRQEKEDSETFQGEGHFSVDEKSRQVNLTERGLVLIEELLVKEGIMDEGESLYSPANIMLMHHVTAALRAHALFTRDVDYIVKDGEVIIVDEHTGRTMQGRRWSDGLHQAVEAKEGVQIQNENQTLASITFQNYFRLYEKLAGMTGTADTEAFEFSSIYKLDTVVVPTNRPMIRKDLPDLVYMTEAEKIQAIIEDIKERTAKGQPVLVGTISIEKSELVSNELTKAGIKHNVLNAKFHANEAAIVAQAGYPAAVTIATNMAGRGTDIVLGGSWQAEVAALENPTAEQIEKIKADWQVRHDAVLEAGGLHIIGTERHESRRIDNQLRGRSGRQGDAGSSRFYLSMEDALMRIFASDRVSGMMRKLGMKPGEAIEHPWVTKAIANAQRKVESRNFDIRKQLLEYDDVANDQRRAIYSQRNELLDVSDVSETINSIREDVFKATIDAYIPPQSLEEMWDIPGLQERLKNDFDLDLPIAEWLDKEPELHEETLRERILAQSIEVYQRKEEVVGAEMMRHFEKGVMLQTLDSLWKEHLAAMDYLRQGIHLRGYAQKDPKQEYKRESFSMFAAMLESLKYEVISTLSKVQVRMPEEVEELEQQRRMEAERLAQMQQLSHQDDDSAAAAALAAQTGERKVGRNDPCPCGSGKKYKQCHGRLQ

[2] = biological target: T1, Ubiquitin-activating enzyme e1, putative (Leishmania donovani (strain BPK282A1)) (UniProt E9BSI1); experiment: Leishmania donovani Ubiquitin Activating Enzyme (LdE1); type: functional; details: 30 µM
T1 sequence (whole entry): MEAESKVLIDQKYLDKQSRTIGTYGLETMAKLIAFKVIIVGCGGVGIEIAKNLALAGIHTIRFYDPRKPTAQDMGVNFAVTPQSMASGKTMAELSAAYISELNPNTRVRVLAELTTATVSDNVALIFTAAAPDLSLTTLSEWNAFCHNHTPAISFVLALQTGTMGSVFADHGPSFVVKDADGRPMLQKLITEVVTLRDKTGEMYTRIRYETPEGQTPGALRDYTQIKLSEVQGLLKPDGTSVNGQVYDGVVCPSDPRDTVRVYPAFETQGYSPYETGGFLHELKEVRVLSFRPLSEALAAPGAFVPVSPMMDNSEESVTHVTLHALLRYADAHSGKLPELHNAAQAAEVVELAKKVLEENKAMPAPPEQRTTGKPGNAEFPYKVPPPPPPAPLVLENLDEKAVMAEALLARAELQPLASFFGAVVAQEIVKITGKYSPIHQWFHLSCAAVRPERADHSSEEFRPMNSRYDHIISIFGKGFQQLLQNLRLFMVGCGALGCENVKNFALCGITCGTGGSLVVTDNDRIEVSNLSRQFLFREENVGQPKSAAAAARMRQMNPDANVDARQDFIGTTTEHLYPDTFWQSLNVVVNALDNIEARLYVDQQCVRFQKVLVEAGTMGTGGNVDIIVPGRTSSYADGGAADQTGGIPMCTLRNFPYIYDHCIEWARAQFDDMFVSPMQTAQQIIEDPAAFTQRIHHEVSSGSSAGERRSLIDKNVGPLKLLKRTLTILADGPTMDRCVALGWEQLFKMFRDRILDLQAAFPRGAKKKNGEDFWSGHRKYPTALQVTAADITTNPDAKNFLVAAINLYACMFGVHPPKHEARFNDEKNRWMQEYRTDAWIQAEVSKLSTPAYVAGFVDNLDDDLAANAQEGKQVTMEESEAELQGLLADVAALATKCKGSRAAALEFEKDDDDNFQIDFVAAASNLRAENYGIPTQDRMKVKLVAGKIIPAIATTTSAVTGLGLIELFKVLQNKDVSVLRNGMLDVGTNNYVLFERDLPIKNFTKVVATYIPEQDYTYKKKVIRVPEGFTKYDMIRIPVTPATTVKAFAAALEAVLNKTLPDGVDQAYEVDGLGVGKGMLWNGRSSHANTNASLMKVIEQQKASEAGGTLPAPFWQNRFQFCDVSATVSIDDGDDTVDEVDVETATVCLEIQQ

[3] = biological target: AMP-activated protein kinase, AMPK (Homo sapiens) (UniProt P54646+O43741+P54619+Q9UGJ0+Q9Y478+Q13131+Q9UGI9); experiment: AMP-dependent Kinase enzyme assay. An in vitro enzyme assay that detects ADP turnover that is directly proportional to AMPK activity. This uses naive AMPK that is activated during the assay with MK-8722; type: functional; details: 30 µM
[4] = biological target: Sialic acid-binding Ig-like lectin 9 (Homo sapiens) (UniProt Q9Y336); experiment: Hs-Siglec9 ALPHAscreen SOP 20170721; details: 10 µM
Sequence of Sialic acid-binding Ig-like lectin 9 (Homo sapiens) (Q9Y336 whole entry): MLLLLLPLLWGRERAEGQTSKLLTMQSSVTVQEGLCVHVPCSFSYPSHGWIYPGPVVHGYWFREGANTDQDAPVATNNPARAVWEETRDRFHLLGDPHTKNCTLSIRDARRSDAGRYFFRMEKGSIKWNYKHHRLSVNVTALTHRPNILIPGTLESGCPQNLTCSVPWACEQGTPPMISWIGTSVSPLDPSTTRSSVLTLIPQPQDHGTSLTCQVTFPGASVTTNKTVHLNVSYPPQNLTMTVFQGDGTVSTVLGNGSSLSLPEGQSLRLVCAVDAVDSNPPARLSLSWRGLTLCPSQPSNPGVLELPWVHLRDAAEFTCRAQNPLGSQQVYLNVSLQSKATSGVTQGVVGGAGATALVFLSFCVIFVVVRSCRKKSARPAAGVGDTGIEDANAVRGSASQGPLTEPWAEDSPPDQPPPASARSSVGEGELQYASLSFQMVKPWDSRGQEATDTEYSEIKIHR

Trypanosoma cruzi = experiment: Trypanosoma cruzi phosphomannomutase and mannose-1-phosphate guanylyltransferase assay; type: functional; details: 10 µM
[5] = biological target: T2, Arginase-2, mitochondrial (Homo sapiens) (UniProt P78540); experiment: in vitro enzyme assay to detect the production of urea directly proportional to the activity of Arginase II; type: functional; details: 33.3 µM; also: in the data most compounds retested in dose-response had high values
T2 sequence (whole entry): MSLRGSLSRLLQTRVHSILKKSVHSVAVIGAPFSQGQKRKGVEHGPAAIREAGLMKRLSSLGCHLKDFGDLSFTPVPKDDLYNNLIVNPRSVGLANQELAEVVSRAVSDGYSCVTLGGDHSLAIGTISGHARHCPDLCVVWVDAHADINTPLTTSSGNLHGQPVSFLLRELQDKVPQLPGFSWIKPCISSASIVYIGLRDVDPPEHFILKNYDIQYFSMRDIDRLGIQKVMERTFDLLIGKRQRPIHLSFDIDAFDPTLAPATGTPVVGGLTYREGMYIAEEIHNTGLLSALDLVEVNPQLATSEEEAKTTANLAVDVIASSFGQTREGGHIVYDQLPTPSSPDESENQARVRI

[6] = biological target: T3, Proteasome subunit beta (Trypanosoma cruzi) (UniProt O96673); experiment: Trypanosoma cruzi proteasome chymotrypsin-like activity (TcProtChymo) assay.; also: in the data most compounds retested in dose-response had high values; type: functional; details: 9.37 µM
T3 sequence (whole entry): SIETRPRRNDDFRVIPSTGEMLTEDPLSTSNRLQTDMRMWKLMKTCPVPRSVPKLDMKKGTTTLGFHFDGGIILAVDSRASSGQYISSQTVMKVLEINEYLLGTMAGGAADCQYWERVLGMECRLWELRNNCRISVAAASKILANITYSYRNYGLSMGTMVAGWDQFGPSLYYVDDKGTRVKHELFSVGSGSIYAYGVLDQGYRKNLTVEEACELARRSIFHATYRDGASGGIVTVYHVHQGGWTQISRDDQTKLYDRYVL

Homo sapiens = organism: Homo sapiens; experiment: To identify inhibition of the IFN signalling (Jak-Stat) pathway via expression of an eGFP reporter gene under the control of an IFN-stimulated response element (ISRE) containing MxA promoter.; type: functional; details: 30 µM
[7] = biological target: T4, Tyrosyl-tRNA synthetase, putative (Trypanosoma cruzi (strain CL Brener)) (UniProt Q4DSP6); experiment: Trypanosoma cruzi tyrosyl tRNA synthetase (TcYRS) _High Tyrosine SOP; type: functional; details: 30 µM; also: in the data most compounds retested in dose-response had high values
T4 sequence (whole entry): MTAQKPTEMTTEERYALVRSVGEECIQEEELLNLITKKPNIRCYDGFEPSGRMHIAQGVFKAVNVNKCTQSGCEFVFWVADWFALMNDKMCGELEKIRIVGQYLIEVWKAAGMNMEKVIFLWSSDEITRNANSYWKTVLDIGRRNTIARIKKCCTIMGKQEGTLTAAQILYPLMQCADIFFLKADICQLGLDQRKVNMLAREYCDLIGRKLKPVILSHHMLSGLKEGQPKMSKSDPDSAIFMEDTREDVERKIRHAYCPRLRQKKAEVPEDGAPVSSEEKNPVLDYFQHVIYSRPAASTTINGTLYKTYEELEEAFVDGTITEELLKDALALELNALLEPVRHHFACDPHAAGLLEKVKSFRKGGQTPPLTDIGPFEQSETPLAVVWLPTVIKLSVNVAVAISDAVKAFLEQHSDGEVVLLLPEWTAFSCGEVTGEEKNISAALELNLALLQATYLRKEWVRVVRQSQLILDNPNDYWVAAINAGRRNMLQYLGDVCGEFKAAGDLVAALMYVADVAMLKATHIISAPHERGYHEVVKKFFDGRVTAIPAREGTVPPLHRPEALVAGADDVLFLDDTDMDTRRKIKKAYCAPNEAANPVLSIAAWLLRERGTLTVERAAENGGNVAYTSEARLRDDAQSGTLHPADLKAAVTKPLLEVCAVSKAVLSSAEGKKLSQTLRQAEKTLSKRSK

[8] = biological target: T4, Tyrosyl-tRNA synthetase, putative (Trypanosoma cruzi (strain CL Brener)); experiment: Trypanosoma cruzi tyrosyl tRNA synthetase (TcYRS) SOP; type: functional; details: 30 µM
[9] = biological target: Chromo domain-containing protein 1 (Saccharomyces cerevisiae (strain ATCC 204508 / S288c) (Baker's yeast)) (UniProt P32657); experiment: ScCHD-1 Enzyme Inhibition Assay; type: functional; details: 30 µM; also: in the data most compounds retested in dose-response had high values
Sequence of Chromo domain-containing protein 1 (Saccharomyces cerevisiae (strain ATCC 204508 / S288c) (Baker's yeast)) (P32657 whole entry, the tested form may be a part): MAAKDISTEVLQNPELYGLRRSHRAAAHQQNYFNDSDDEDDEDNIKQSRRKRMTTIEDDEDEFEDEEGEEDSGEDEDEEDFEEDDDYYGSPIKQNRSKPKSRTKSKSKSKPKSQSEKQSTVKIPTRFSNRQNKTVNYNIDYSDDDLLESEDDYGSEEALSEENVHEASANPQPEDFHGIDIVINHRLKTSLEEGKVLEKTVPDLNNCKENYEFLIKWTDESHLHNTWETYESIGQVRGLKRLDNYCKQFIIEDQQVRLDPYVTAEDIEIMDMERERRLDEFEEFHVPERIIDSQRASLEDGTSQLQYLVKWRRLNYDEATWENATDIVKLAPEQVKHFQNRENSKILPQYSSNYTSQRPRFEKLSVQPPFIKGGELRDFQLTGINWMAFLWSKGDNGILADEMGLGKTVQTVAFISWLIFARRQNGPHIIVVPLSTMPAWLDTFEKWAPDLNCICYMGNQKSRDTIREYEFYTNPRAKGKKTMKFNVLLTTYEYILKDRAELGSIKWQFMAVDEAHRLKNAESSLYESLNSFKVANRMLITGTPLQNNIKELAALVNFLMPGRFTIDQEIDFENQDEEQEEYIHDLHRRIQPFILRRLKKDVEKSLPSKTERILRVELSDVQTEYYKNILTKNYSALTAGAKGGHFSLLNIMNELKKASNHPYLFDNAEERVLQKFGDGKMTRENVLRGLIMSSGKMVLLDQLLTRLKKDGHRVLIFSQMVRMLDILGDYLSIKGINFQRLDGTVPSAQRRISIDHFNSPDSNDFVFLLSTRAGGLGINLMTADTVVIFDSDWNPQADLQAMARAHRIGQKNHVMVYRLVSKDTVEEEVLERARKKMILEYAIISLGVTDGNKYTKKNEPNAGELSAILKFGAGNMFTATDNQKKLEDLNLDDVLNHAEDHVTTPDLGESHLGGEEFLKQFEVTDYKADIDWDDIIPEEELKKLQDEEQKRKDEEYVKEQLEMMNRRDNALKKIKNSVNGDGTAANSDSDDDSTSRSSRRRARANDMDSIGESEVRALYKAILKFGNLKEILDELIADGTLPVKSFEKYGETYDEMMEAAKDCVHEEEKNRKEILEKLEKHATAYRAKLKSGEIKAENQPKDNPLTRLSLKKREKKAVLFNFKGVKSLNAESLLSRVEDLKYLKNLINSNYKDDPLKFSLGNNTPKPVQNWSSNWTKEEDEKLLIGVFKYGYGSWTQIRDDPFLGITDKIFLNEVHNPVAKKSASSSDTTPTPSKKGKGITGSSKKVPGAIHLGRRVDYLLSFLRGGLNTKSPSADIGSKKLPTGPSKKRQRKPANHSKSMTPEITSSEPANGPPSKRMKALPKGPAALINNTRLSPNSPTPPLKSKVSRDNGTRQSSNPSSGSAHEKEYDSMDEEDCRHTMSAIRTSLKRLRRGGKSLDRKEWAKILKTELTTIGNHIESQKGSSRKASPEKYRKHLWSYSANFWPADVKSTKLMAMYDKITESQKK

Compound	Percent Effect [1]	Percent Effect [2]	Percent Effect [3]	Percent Effect [4]	Percent Effect (Trypanosoma cruzi)	Percent Effect [5]	Percent Effect [6]	Percent Effect (Homo sapiens)	Percent Effect [7]	Percent Effect [8]	Percent Effect [9]
CN(Cc1nccn1CC(F)(F)F)C(=O)c1cccc(C#N)c1	-3.37%	-2.63%	6.05%	3.82%	-3.21%	-4.73%	3.74%	-14.9%	3.19%	5.2%	13.6%
CCOc1cccc2c1OCC(C(=O)NS(=O)(=O)Cc1ccccc1)=C2	-2.71%	0%	1.17%	-4.5%	-8.59%	24.9%	2.52%	24.4%	-10.3%	-6.17%	-6.55%
COCC1CC2(CCN(Cc3cnn(C)c3)CC2)CN1c1ncccn1 (configuration not stated)	-2.97%	13%	0.218%	12.7%	7.38%	-5.52%	11.7%	-19%	7.53%	18.5%	-2.6%
CC(C)(C)c1noc(CN2CCCN(Cc3cccs3)CC2)n1	-4.7%	10.4%	2.92%	-6.09%	-3.75%	0.356%	1.69%	30%	6.8%	12.2%	-5.35%
CC(OCC1CC1)C(=O)N1CCCN(c2ncccc2C#N)CC1 (configuration not stated)	-5.69%	23.7%	-5.36%	-8.93%	-0.0934%	-8.99%	2.79%	-5.09%	6.4%	-8.64%	-5.69%
c1cc2n(n1)CC(CNCc1ccc(OC3CCCCC3)nc1)CN2 (configuration not stated)	-2.12%	18.2%	1.34%	5.86%	7.49%	-1.78%	5.41%	-2.37%	9.71%	21.9%	-7.9%
Cc1cnn(CC2CCCCN2Cc2nnc(-c3ccco3)o2)c1 (configuration not stated)	-5.16%	13.5%	-9.36%	20.3%	3.11%	-5.61%	13.3%	7.01%	8.37%	18.5%	-11.7%
O=C(NC1CCCC1)N1CCCC(c2nccn2Cc2ccncc2)C1 (configuration not stated)	-3.14%	4.17%	2.03%	9.67%	8.07%	-0.883%	7.54%	-38.2%	4.21%	5.13%	-4.06%
CNC(=O)c1cccc(NC(=O)CN2CCN(S(C)(=O)=O)CC2)c1	-3.07%	18.9%	-6.24%	18.5%	5.57%	4.22%	13.8%	8.76%	5.38%	16.1%	-3.08%
Cc1cccc(C2(CNC(=O)CCN3C(=O)CCC3=O)CCCC2)c1	-5.2%	10.1%	1.38%	0.402%	5.95%	-4.56%	3.36%	8.93%	9.36%	13.9%	-5.07%
CN(C)C(CNC(=O)c1cccc(-n2cnnn2)c1)c1ccccc1Cl (configuration not stated)	-1.38%	2.74%	2.54%	-4.62%	-7.64%	3.64%	10.8%	10.5%	3.23%	10%	-3.4%
CC(Cn1cccn1)NC(=O)CCc1ccc(S(N)(=O)=O)cc1 (configuration not stated)	-7.11%	18.2%	-0.578%	3.31%	6.37%	-2.74%	7.03%	11%	6.67%	23.5%	-9.46%
COc1cnc(C2(O)CCN(C(=O)c3cccnc3)CC2)c(OC)n1	-4.3%	4.05%	11.7%	7.31%	-1.78%	-0.696%	-0.156%	-1.41%	5.38%	6.49%	-4.19%
CC(C)N1CCC(Cc2cnc(-c3cccc(C(=O)O)c3)cn2)C1 (configuration not stated)	-3.78%	1.35%	12.1%	1.95%	1.19%	1.62%	-3.59%	7.71%	0%	9.09%	5.67%
CCn1ccnc1CN1CCCC(CO)(Cc2cccc(Cl)c2)C1 (configuration not stated)	-5.53%	2.7%	-2.31%	28.9%	3.23%	-1.24%	3.18%	-2.28%	2.15%	11.1%	-1.59%
CCC(NC(=O)C1CCN(S(=O)(=O)N(C)C)CC1)c1ccc(C)c(C)c1 (configuration not stated)	0.26%	0%	0.886%	1.28%	-2.46%	19.3%	8.82%	-10.2%	-2.15%	1.24%	-0.385%
O=C(CCc1ccccc1)NCC1CCN(Cc2ccsc2)CC1	-2.4%	13%	4.5%	-9.22%	-5.62%	7.1%	15.3%	20.5%	2.12%	8.97%	-8.15%
CCc1nc(N)sc1C(=O)N1CCCC(CCc2ccccc2C)C1 (configuration not stated)	-4.6%	5.41%	-6.81%	34.1%	4.59%	-0.744%	10.6%	34.9%	9.68%	18.5%	-1.19%
CN(C)C(=O)N1Cc2nnn(C)c2C(COCC2CC2)C1 (configuration not stated)	1.21%	-21.9%	-4.36%	0.0741%	4.96%	2%	6.76%	-7.39%	2.08%	6.17%	-1.7%
CC(=O)N1CCCN(C(=O)c2oc(Br)cc2C)CC1	-0.989%	10.8%	-1.11%	15.2%	2.12%	6.19%	21.4%	4.33%	2.65%	17.1%	-7.7%
Cc1cnn(CC2CCCN2Cc2coc(-c3ccccc3)n2)c1 (configuration not stated)	0.182%	-11%	-9.12%	16.7%	6.46%	1.82%	1.77%	-7.46%	3.23%	5%	-6.56%
Cc1ncsc1C(=O)NCCSCc1cccs1	-1.5%	2.7%	-1.07%	13.7%	3.44%	-3.14%	7.9%	16.5%	0%	11%	-5.27%
